In the library only some 5.3% were active in any assay of this set; here they are far more common.
VACV mCherry inh: vaccinia inhibition (mCherry reporter). 0.63% of 310,000 active. Vaccinia virus mCherry reporter infection, fluorescence. Potency, µM (series often up to 36.5 µM), for the others: at the top dose activity change, negative = inhibition, usual class: inhibitors; calls by dose curve; tested in A549 cells; also: nearly all actives have a fitted effect of over 35% in size
LASV entry inh: blocks Lassa virus binding to or entry into cells; Lassa virus pseudotype entry inhibition, cell reporter; 1.2% of 300,000 active; Potency, µM (series often up to 37.9 µM), for inactives: at the top dose activity change, negative = inhibition, hits mostly inhibitors; calls by dose curve; tested in HEK293 cells; also: nearly all actives have a fitted effect of over 50% in size
HCV inhibitor: blocks hepatitis C virus | Huh7.5.1 HCVcc-Cre infection, luciferase reporter, 44 h | Potency, µM (highest dose often 41.8 µM), for inactives: at the top dose activity change, negative = inhibition, usual class: inhibitors | 3.4% of 340,000 active; active = well fitted inhibition curve with a large enough effect; inconclusive = small, poorly fitted or top-dose-only effect, or another doubt; inactive = no such curve, though single readings can be large or run the other way
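Cells (1,000/well) were plated 4 h before compound, then infected with HCVcc-Cre virus (~0.5 moi). After 44 h further culture, infection was read as luciferase luminescence following a 15 min substrate incubation at room temperature.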
Marburg entry inh: inhibitors of Marburg virus binding or cell entry; Marburg virus pseudotyped entry inhibition, cell reporter; Potency, µM (series often up to 37.8 µM), without a hit: at the highest dose activity change, negative = inhibition, usual class: inhibitors; 1.8% of 300,000 active; AID 540276; calls by dose curve; tested in HEK293 cells
FMDV antiviral: antivirals against foot and mouth disease virus; FMDV antiviral cell-based qHTS; Potency, µM (highest dose often 57.9 µM), for the others: at the top dose activity change, negative = inhibition, usual class: inhibitors; 1.2% of 410,000 active; AID 1159524; calls by dose curve; tested in HEK293T cells; also: read-out not given here; nearly all actives have a fitted effect of over 45% in size
VACV Venus inh: inhibitors of vaccinia virus (Venus reporter); Vaccinia virus Venus reporter expression, fluorescence; Potency, µM (doses to about 36.5 µM), for inactives: at the top dose activity change, negative = inhibition, most hits filed as inhibitors; 0.46% of 330,000 active; calls by dose curve; tested in A549 cells; also: nearly all actives have a fitted effect of over 30% in size
* hit, by the source's call; i = inactive; u = inconclusive; x = not tested or not shown; [ ] = another dose, or the depositor's remark. % is scaled to controls: 0 for no effect and ±100 for the full control effect; potency is read from the fitted curve at half-maximal effect.

SMILES	VACV mCherry inh	LASV entry inh	HCV inhibitor	Marburg entry inh	FMDV antiviral	VACV Venus inh
Oc1ccc(C[C@H]2CNCCN2CCCCC2CCCCC2)cc1	u	x	u	x	-26.8%	11.2µM*
O=C(CNCc1ccc(Cl)cc1)Nc1cc(S(=O)(=O)N2CCCC2)ccc1Cl	-6.9%	-17.4%	7.94µM*	u	u	-8.3%
CSc1nccc(NC(=O)c2cccc(Br)c2)n1	i	-2.3%[46.1 µM]	10µM*	u	u	-18.7%
O=C(/C=C/c1cccs1)NC(=S)NNC(=O)c1ccccc1O	u	u	22.4µM*	u	-13.6%	-7.8%
O=C(CSc1ccc(S(=O)(=O)N2CCOCC2)cn1)Nc1ccc(F)c(F)c1	x	x	6.31µM*	x	u	x
CC(C)(C)c1ccc(C2Sc3ccccc3NC3=C2C(=O)c2ccccc23)cc1 (configuration not stated)	-8.0%	u	x	x	u	-4.7%
CC1(C)C(=O)NC2=C1C(=O)C(=O)c1ccccc12	x	x	x	x	14.1µM*	x
N#Cc1cnc(SCC(=O)c2ccccc2)nc1N	x	7.0%	7.7%	10.0%	13.0%	x
Cc1cccc(C)c1OC[C@@H](N)C(C)C	x	x	x	-18.7%	x	x
c1ccc(CNc2ncnc3sccc23)cc1	x	x	6.5%	x	u	x
COc1ccc(CCNC(=O)CSc2cn(CCNC(=O)c3c(F)cccc3F)c3ccccc23)cc1OC	-5.3%	-13.3%[46.1 µM]	x	-11.2%[46.1 µM]	u	-2.2%
CCCCCc1ccc(OCCCC[n+]2ccccc2)c(CCCCC)c1	u	u	-26.5%	u	u	u
COCCN(Cc1ccccc1)C(=O)c1cccc(S(=O)(=O)N2CCN(Cc3ccccc3)CC2)c1	u	x	x	x	u	-25.2%
Cc1ccc(S(=O)(=O)CCC(=O)N2CCN(c3nc4c(C)c(Cl)ccc4s3)CC2)cc1	-29.8%	16.4%[46.1 µM]	x	x	u	-15.9%
COc1ccc(-c2csc3ncnc(N4CCN(S(=O)(=O)c5ccc(Cl)s5)CC4)c23)cc1	u	u	10µM*	u	-26.8%	-21.0%
Nc1ccccc1C=C1Cc2ccccc2C1=O	-20.3%	u	-23.0%	7.94µM*	-47.7%	-16.2%
CCOc1ccccc1/C=C(\C#N)C(=O)NC1CC1	x	x	-1.9%	x	-19.6%	x
CC(C)c1ccc(OCc2ccc(C(=O)O)o2)cc1	-14.3%	3.55µM*	20.9%	3.66µM*	10µM*	5.8%
COC(=O)c1sc2cccc(F)c2c1S(=O)(=O)Nc1ccc(C)cc1Cl	-9.5%	29.9%[46.1 µM]	x	x	5.6%	-10.9%
C=CCN1c2ccccc2[C@]23C[C@@H](C(=O)OC)N(C(=O)CC(C)C)C2=NC(C(=O)OC)=C(C(=O)OC)[C@H]13	i	x	7.94µM*	u	-2.7%	-27.2%
CC#C[C@H](C)[C@@H](OCOC)[C@H](C[C@H](C)Cc1cc(Br)cc(OCc2ccccc2)c1OC)OC	x	x	x	-10.3%[14.2 µM]	x	x
CC1(C(=O)Nc2ccc(Cl)c(Cl)c2)CCN1C(=O)Cc1cccc2ccccc12 (configuration not stated)	-19.5%	x	x	x	-27.1%	-13.8%
CCOC(=O)[C@]12Cc3cc(OC)ccc3[C@H]1N(C)C(=O)c1cc(OC)ccc12	u	x	x	x	11.2µM*	-24.6%
CCN(c1ccccc1)S(=O)(=O)c1ccc(OC)c(NC(=O)Cc2ccc(OC)c(OC)c2)c1	x	x	6.31µM*	x	u	x
Cc1nc2cc(C(=O)O)ccc2n1-c1ccc(C(C)C)cc1	-2.4%	0.3%[46.1 µM]	x	-1.0%[46.1 µM]	66.4%	12.2%
SMILES	VACV mCherry inh	LASV entry inh	HCV inhibitor	Marburg entry inh	FMDV antiviral	VACV Venus inh
O=C(Nc1ccc2[nH]c(=O)[nH]c2c1)c1ccc([N+](=O)[O-])o1	x	x	10µM*	x	-7.7%	x
CC(=O)N1C(=O)C(=C2C=C(C)OC(C)=C2)c2ccccc21	x	21.4%	10µM*	12.6%	13.3%	x
CN1CCN(c2ccc(NC(=O)c3ccc(Oc4ccccc4)cc3)cc2)CC1	-7.1%	u	u	u	-5.2%	-24.1%
O=[N+]([O-])c1cccc(N=Nc2ccc(O)cc2O)c1	u	u	1.78µM*	2.82µM*	-9.4%	u
CC1C(=O)N2CCCc3cc(NC(=O)C(=O)NCCc4ccc(F)cc4)cc1c32 (configuration not stated)	-18.8%	-19.8%	11.2µM*	6.2%[46.1 µM]	0.1%	-20.0%
COc1ccc(NC(=O)COc2ccccc2C(N)=O)cc1S(=O)(=O)N1CCCCC1	-14.7%	x	x	x	-12.7%	-15.7%
C=CCOC(=O)Nc1c(C(=O)OC)[nH]c2ccccc12	x	-5.5%	10µM*	u	-4.7%	15.3%
CCCCN(CC)CCNC(=O)c1cc2c(=O)n(CC)c3ccccc3c2s1	-20.9%	u	2.51µM*	u	0.0%	-23.4%
C=CCC[C@H](Cc1ccc(F)cc1)C(=O)O[C@H](CNC(=O)[C@@H](CC=C)CC(=O)N(CCO)Cc1ccccc1)c1ccccc1	2.0%	x	u	x	39.8µM*	-18.1%
COc1ccc(/C=N/Nc2cc(OC)ncn2)cc1	i	10µM*	4.9%	u	-56.9%	-11.3%
Cc1ccc(S(=O)(=O)N2CCN(C(=O)C3CCN(c4ncnc5sc(C)c(C)c45)CC3)CC2)c(C)c1	x	x	4.47µM*	x	20µM*	x
C[C@@H]1CC=C[C@H]2[C@H]1C(=O)N(Cc1ccccc1)[C@H]2c1ccc2ccccc2c1Br	-27.1%	x	u	x	17.8µM*	u
COC(=O)CCc1c(C)[nH]c(C(=O)OCc2ccccc2)c1C	-17.4%	7.08µM*	1.8%	-12.8%	26.8%	-6.7%
Cn1nccc1NC(=O)Nc1cccc(Cl)c1Cl	i	-28.2%	-14.7%	u	-8.8%	-0.8%
Cc1cccc(NC(=O)CSc2cn(CC(=O)N3CCCC3)c3ccccc23)c1C	-8.7%	7.2%[46.1 µM]	x	x	17.5%	-6.6%
O=C(NC1CCCC1)c1ccccc1OCc1ccccc1	-13.5%	-3.9%	7.94µM*	-25.9%	u	-11.7%
COc1ccc(-c2csc3nc(-c4ccccc4C)oc(=O)c23)cc1OC	-9.2%	-0.4%[46.1 µM]	x	7.0%[46.1 µM]	-25.2%	-5.5%
CCCCN(Cc1ccco1)C(=O)Cn1ncc2c([nH]c3ccccc32)c1=O	-14.3%	-2.3%[46.1 µM]	x	x	u	-11.5%
CCOC(=O)c1ccc2ncc(C(=O)OCC)c(Nc3ccc(N4CCOCC4)cc3)c2c1	-25.7%	u	u	7.94µM*	u	u
CN(c1ccc(C(=O)Nc2ccc(F)cc2F)cc1)S(=O)(=O)c1ccccc1	-5.4%	11.2µM*	u	-26.6%	u	-26.3%

Screening data: PubChem, National Center for Advancing Translational Sciences (NCATS)
